Entries with a potency or affinity are not part of this list. The source made the active and inactive calls.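 The calls were made as follows: active = fitted half-maximal dose no more than twice the top valid tested dose, for compounds that lower signal; inconclusive = fit invalid, or curve flat with activity between -70 and -30; inactive = potency past limit, curve flat within ±30, or signal increasing.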
These molecules were tested against NAD-dependent protein deacylase sirtuin-5, mitochondrial (Homo sapiens) (UniProt Q9NXA8) (assay: blockers of sirtuin-5 peptide desuccinylation – biochemical, fluorescence imaging, cherry-pick, set 6, dose response (AID 720597;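 also: lower AMC signal can also come from blocking the trypsin step; 0% = median of neutral control wells and -100% = median of positive control wells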)). Conditions: Purified SirT5, succinyl-peptide-AMC/trypsin fluorescence; series mostly up to 15 µM; activity change, negative = inhibition: at the top concentration.
Sequence of NAD-dependent protein deacylase sirtuin-5, mitochondrial (Homo sapiens) (Q9NXA8 whole entry, looked up): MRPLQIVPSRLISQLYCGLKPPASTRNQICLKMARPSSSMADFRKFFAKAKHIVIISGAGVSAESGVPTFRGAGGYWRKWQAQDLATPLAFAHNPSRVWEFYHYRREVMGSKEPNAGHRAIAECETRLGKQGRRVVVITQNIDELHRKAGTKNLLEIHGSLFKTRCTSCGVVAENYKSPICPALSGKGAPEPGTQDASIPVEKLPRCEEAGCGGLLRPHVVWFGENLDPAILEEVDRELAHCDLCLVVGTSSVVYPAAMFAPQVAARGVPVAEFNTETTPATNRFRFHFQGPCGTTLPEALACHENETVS

Activity change, negative = inhibition, inactive:
COc1ccc(S(=O)(=O)N(C)C[C@H]2Oc3ccc(NC(=O)NC4CCCCC4)cc3C(=O)N([C@@H](C)CO)C[C@@H]2C)cc1 -0.523%
COc1ccc(S(=O)(=O)Nc2ccc3c(c2)C(=O)N([C@H](C)CO)C[C@H](C)[C@@H](CN(C)Cc2ccc(C(F)(F)F)cc2)OCCCC[C@H](C)O3)cc1 -11.4% [at 7.5 µM]
C[C@@H]1CN([C@H](C)CO)S(=O)(=O)c2ccc(C#Cc3cccc(F)c3)cc2O[C@@H]1CN(C)CC1CC1 -28.8%
CC(C)NC(=O)Nc1ccc2c(c1)C(=O)N([C@H](C)CO)C[C@H](C)[C@H](CN(C)C(=O)Cc1ccccc1)OCCCC[C@H](C)O2 -25.6%
COc1ccc(NC(=O)N(C)C[C@H]2Oc3ccc(NS(=O)(=O)c4ccc(F)cc4)cc3C(=O)N([C@H](C)CO)C[C@H]2C)cc1 -20.5%
COc1ccccc1S(=O)(=O)N(C)C[C@@H]1Oc2cc(C#CCC(C)C)ccc2S(=O)(=O)N([C@@H](C)CO)C[C@@H]1C 10%
O=C(N[C@@H]1CC[C@H](CCNS(=O)(=O)c2ccccc2)O[C@H]1CO)c1cnccn1 7.21%
COc1ccc(NC(=O)N(C)C[C@H]2Oc3cc(C#CCC(C)C)ccc3S(=O)(=O)N([C@@H](C)CO)C[C@H]2C)cc1 10.4%
CCCN1C[C@H](C)[C@@H](OC)CN(C)C(=O)c2cc(NS(=O)(=O)c3ccccc3)ccc2OC[C@H]1C -6.09%
C[C@@H]1CN([C@@H](C)CO)C(=O)c2cc(NS(=O)(=O)c3ccccc3)ccc2O[C@@H](C)CCCCO[C@H]1CN(C)S(=O)(=O)c1ccc(Cl)cc1 -18.9%
